Assay results published in PubChem BioAssay (EPA / NIEHS).
The source made the active and inactive calls. The calls were made as follows: active = hit-call score of the fitted dose curve at least 0.9, where 1 is the maximum; inactive = score below 0.9.

Read-out: Glutathione S-Transferase (GSTA2), GSTA2 (gene 2939)
Assay: LTEA_HepaRG_GSTA2: Life Technologies and Expression Analysis (LTEA) Assay for Glutathione S-Transferase (GSTA2) using HepaRG (AID 2283497)
Details: mRNA level, 48 h; actives raise or lower the signal
Description: LTEA_HepaRG is a cell based, multiplexed-readout assay that uses HepaRG, a human liver cell line, with measurements taken at 48 hours after chemical dosing on a 96-well plate.LTEA_HepaRG_GSTA2 is one of 102 assay component(s) measured in the LTEA HepaRG cell culture assay. It is a marker of Oxidative Stress.Data from the assay component LTEA_HepaRG_GSTA2 was analyzed into 1 endpoint. This assay endpoint, LTEA_HepaRG_GSTA2, was analyzed with bidirectional fitting relative to DMSO as the negative control and baseline of activity. Using a type of inducible reporter, measures of mRNA induction for gain or loss-of-signal activity can be used to understand regulation of transcription factor activity. To generalize the intended target to other relatable targets, this assay endpoint is annotated to the transferase intended target family, where the subfamily is alkyl and aryl transferase.
A total of 1060 chemcials from the ToxCast library were tested in eight-point concentration-response experiments. Cell culture and cytotoxicity assays were conducted at Thermo Fisher Scientific's Custom Services facility (Madison, WI). A single lot of human HepaRG cells (Thermo Fisher Scientific, Frederick, MD) was used for the cell culture experiments. 96-well format collagen type I coated plates of human HepaRG cells were prepared using established methods. Briefly, cryopreserved HepaRG cells were thawed, plated at a density of approximately 100,000 cells/well in HepaRG Thaw, Plate, and General Purpose media (HPRG770, Thermo Fisher Scientific), and incubated for 48 hours. 0.5% DMSO was selected as vehicle control to balance the requisite need of DMSO in HepaRG cultures to maintain differentiation (for example, baseline metabolism, proportions of hepatocytes vs. cholangiocytes), while enabling further hepatic receptor pathway activation (for example, PXR and CAR) in response to chemical exposure. 48 hours after plating, the culture medium was replaced with HepaRG Serum-Free Incudtion Media. Cells were exposed to each test chemical in duplicate and maintained in CO2 incubators for another 48 hours. Chemical plates were thawed to room temperature and 200x concentrations of treatment groups were prepared. 8-point conentration-reponse curves were made with the highest exposure at 100 uM, followed by half-log dilutions, all in 0.5% DMSO. Each test plate contained variouse controls, induction positive controls (1mM phenobarbital), cytotoxicity positive controls ([…] aflatoxin B1), vehicle controls (0.5% DMSO), and total lysis controls (0.5% DMSO). Cell morphology images were taken using an Essen IncuCyte FLR automated microscope, with six 96-well plates imaged in about 24 minutes. Images were captured and exported and JPEG files. Spent culture media was transfered to black-well plates for the LDH assay, and remaining media was sorted at -80 C for later use. Cells were treated with RLT buffer and frozen until shipped for gene expression analysis. Total RNA was isolated from the cell suspension in 75 uL of Buffer RLT (Qiagen, Germantown, MD 20874) by Quintiles/Expression Analysis (Durham, NC) using a custom isolation procedure. Total RNA from each plate well was transferred to a preamplification plate. Fluidigm's 96.96 Dynamic ArrayTM (Fluidigm, Amsterdam, the Netherlands) technology was used for gene expression analyses by quantitative reverse transcription polymerase chain reaction (qRT-PCR, performed by Quintiles/Expression Analysis, Durham, NC)89. Standard TaqManTM Assays (Applied Biosystems/ThermoFisher Scientific, Foster City, CA) were used to assess the expression of 93 genes selected based on their selectivity and sensitivity to important hepatic receptors known to be modulated by environmental chemicals; importance in human hepatocyte functionality; and hepatotoxicity. […]

| SMILES | outcome | AC50 |
| --- | --- | --- |
| C[C@]12CCC(=O)C=C1CC[C@@H]1[C@@H]2CC[C@@]2(C)[C@H]1CC[C@]2(C)O | inactive |  |
| CC#Cc1cc(C)nc(Nc2ccccc2)n1 |  | 28 µM (active) |
| CCC(C)(c1ccc(O)cc1)c1ccc(O)cc1 | inactive |  |
| O=NN(c1ccccc1)c1ccccc1 | inactive |  |
| Cc1cc(-c2ccc(N)c(C)c2)ccc1N | inactive |  |
| Cc1cccc(C)c1N | inactive |  |
| COS(=O)(=O)OC | inactive |  |
| O=C(NC(=O)c1c(F)cccc1F)Nc1cc(Cl)c(OC(F)(F)C(F)F)c(Cl)c1 | inactive |  |
| CCSC(=O)N(CC)C1CCCCC1 | inactive |  |
| O=S(=O)(O)C(F)(F)C(F)(F)C(F)(F)C(F)(F)C(F)(F)C(F)(F)F | inactive |  |
| CCCCCCOC(=O)c1ccccc1C(=O)OCCCCCC | inactive |  |
| Cc1cc(O)ccc1Cl | inactive |  |
| Cc1ccccc1[N+](=O)[O-] | inactive |  |
| C=CC(=O)NCNC(=O)C=C |  | 12.7 µM (active) |
| c1ccc(-c2ccccc2)cc1 | inactive |  |
| Cc1ccc(O)c(C)c1 | inactive |  |
| CC(C)C(=O)OCC(C)(C)C(OC(=O)C(C)C)C(C)C (stereo not given) | inactive |  |
| O=S(=O)(O)C(F)(F)C(F)(F)C(F)(F)C(F)(F)F | inactive |  |
| CCOC(=O)C(O)(c1ccc(Cl)cc1)c1ccc(Cl)cc1 | inactive |  |
| CCCCCCCCCC[N+](C)(C)CCCCCCCCCC |  | 74.5 µM (active) |

| SMILES | outcome | AC50 |
| --- | --- | --- |
| Oc1ccc(C(c2ccc(O)cc2)(C(F)(F)F)C(F)(F)F)cc1 |  | 79.5 µM (active) |
| CCCCCCCCCc1ccc(O)cc1 | inactive |  |
| CCCCCCCCOC(=O)c1ccccc1C(=O)OCCCCCCCC | inactive |  |
| O=C(NC(=O)c1cc(F)c(F)cc1Cl)Nc1cc(F)ccc1N1CCC(C(=O)O)CC1 | inactive |  |
| CCNc1nc(NC(C)C)nc(SC)n1 | inactive |  |
| Cc1cc2c3c(c1)C(c1ccccc1)=N[C@@H](NC(=O)c1ccncc1)C(=O)N3CC2 | inactive |  |
| CC1=C2C[C@H]3[C@@H](CC=C4C[C@@H](O)CC[C@@]43C)[C@@H]2CC[C@]12O[C@@H]1C[C@H](C)CN[C@H]1[C@H]2C | inactive |  |
| Nn1cnnc1 | inactive |  |
| Oc1ccc(Cl)cc1Cl | inactive |  |
| O=C(O)C(F)(F)C(F)(F)C(F)(F)C(F)(F)C(F)(F)C(F)(F)C(F)(F)C(F)(F)C(F)(F)F |  | 35.5 µM (active) |
| Cc1ccccc1O | inactive |  |
| CCC(=O)O[C@H]1CC[C@H]2[C@@H]3CCC4=CC(=O)CC[C@]4(C)[C@H]3CC[C@]12C | inactive |  |
| c1cc2ccc3cccc4ccc(c1)c2c34 | inactive |  |
| CN(C)c1nc(=O)n(C2CCCCC2)c(=O)n1C | inactive |  |
| NS(=O)(=O)C(F)(F)C(F)(F)C(F)(F)C(F)(F)C(F)(F)C(F)(F)C(F)(F)C(F)(F)F |  | 13 µM (active) |
| CCC(C)(CC)c1cc(NC(=O)c2c(OC)cccc2OC)on1 | inactive |  |
| COc1ccc(O)c(C(C)(C)C)c1 | inactive |  |
| C1CC2OC2CC1C1CO1 (stereo not given) | inactive |  |
| Oc1c(Cl)c(Cl)c(Cl)c(Cl)c1Cl |  | 3.87 µM (active) |
| Cc1cccc([N+](=O)[O-])c1 | inactive |  |
